Drawing on PubChem BioAssay (EPA / NIEHS), this text covers outcome and AC50 for three molecules.

Conditions in all cases: mRNA level, 48 h; actives raise or lower the signal
Read-out in assay [1]: Interleukin 6 (IL6), IL6 (gene 3569)
Kind of assay: LTEA_HepaRG_IL6: Life Technologies and Expression Analysis (LTEA) Assay for Interleukin 6 (IL6) using HepaRG (AID 2283509). The gist of the method: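 Differentiated human HepaRG cells, plated 48 h then switched to serum-free induction medium, were exposed in duplicate for 48 h to eight half-log concentrations up to 100 uM in 0.5% DMSO. IL6 mRNA measured by qRT-PCR, normalized to ACTB/GAPDH/POLR2A.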

Read-out in assay [2]: Interleukin 6 Receptor (IL6R), IL6R (gene 3570)
Description: LTEA_HepaRG_IL6R: Life Technologies and Expression Analysis (LTEA) Assay for Interleukin 6 Receptor (IL6R) using HepaRG (AID 2283510).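 On AC50: TaqMan qRT-PCR signal normalized to ACTB GAPDH and POLR2A housekeeping genes.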 The gist of the method:
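Readout is IL6R transcript level by TaqMan qRT-PCR, normalized to three housekeeping genes and fitted bidirectionally against 0.5% DMSO controls. Human HepaRG cells received chemicals for 48 h in serum-free induction medium, highest concentration 100 uM.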

Read-out in assay [3]: Potassium channel subfamily K member 1 (KCNK1), KCNK1 (gene 3775)
Kind of assay: LTEA_HepaRG_KCNK1: Life Technologies and Expression Analysis (LTEA) Assay for Potassium channel subfamily K member 1 (KCNK1) using HepaRG (AID 2283511). The gist of the method:
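Differentiated human HepaRG cells in serum-free induction medium were exposed in duplicate for 48 h to 8 half-log concentrations up to 100 uM in 0.5% DMSO. KCNK1 mRNA was measured by TaqMan qRT-PCR, normalized to ACTB, GAPDH and POLR2A, and fitted bidirectionally versus DMSO.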

Read-out in assay [4]: Keratin 19 (KRT19), KRT19 (gene 3880)
Kind of assay: LTEA_HepaRG_KRT19: Life Technologies and Expression Analysis (LTEA) Assay for Keratin 19 (KRT19) using HepaRG (AID 2283512). The gist of the method: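 Gene-expression endpoint in the human liver line HepaRG after 48 h exposure to up to 100 uM test chemical with 0.5% DMSO vehicle; KRT19 mRNA by qRT-PCR, analyzed bidirectionally versus DMSO.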

Read-out in assay [5]: JUN Transcription Factor, JUN (gene 3725)
Description: LTEA_HepaRG_JUN: Life Technologies and Expression Analysis (LTEA) Assay for JUN Transcription Factor using HepaRG (AID 2283513). The gist of the method:
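Cells plated 48 h, medium switched to serum-free induction medium, then dosed 48 h (100 uM top, half-log dilutions, 0.5% DMSO). RNA isolated; JUN measured by qRT-PCR against three housekeeping genes; gain or loss fitted relative to DMSO.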

Read-out in assay [6]: Lipase C (LIPC), LIPC (gene 3990)
Description: LTEA_HepaRG_LIPC: Life Technologies and Expression Analysis (LTEA) Assay for Lipase C (LIPC) using HepaRG (AID 2283514). The essentials:
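Differentiated human HepaRG cells in serum-free induction medium were exposed in duplicate for 48 h to eight concentrations (top 100 uM, half-log steps, 0.5% DMSO). LIPC mRNA was quantified by TaqMan qRT-PCR, normalized to ACTB, GAPDH and POLR2A, with bidirectional fitting versus DMSO.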

Read-out in assay [7]: Lipoprotein lipase (LPL), LPL (gene 4023)
Kind of assay: LTEA_HepaRG_LPL: Life Technologies and Expression Analysis (LTEA) Assay for Lipoprotein lipase (LPL) using HepaRG (AID 2283515). The essentials: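 Differentiated human HepaRG cells in serum-free induction medium were exposed in duplicate for 48 h to eight half-log concentrations (top 100 uM) in 0.5% DMSO. LPL mRNA was quantified by TaqMan qRT-PCR, normalized to ACTB, GAPDH and POLR2A.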

Read-out in assay [8]: MicroRNA 122 (MIR122), gene 406906
Description: LTEA_HepaRG_MIR122: Life Technologies and Expression Analysis (LTEA) Assay for MicroRNA 122 (MIR122) using HepaRG (AID 2283516). Further: the transcript read is the microRNA miR-122. The essentials: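 HepaRG plated 48 h, switched to serum-free induction medium, then treated in duplicate for 48 h (100 uM top, half-log steps, 0.5% DMSO vehicle). RNA isolated, qRT-PCR performed, concentration-response fitted both directions relative to DMSO.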

Read-out in assay [9]: matrix metalloproteinase-10 (MMP10), MMP10 (gene 4319)
Description: LTEA_HepaRG_MMP10: Life Technologies and Expression Analysis (LTEA) Assay for matrix metalloproteinase-10 (MMP10) using HepaRG (AID 2283517). The gist of the method: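 HepaRG, collagen I, ~100,000 cells/well; serum-free induction medium; 48 h exposure, duplicate, 8-pt half-log to 100 uM, 0.5% DMSO. Readout: TaqMan qRT-PCR, normalized to ACTB/GAPDH/POLR2A; bidirectional fit vs DMSO.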

Read-out in a further assay: MYC, MYC (gene 4609)
Description: LTEA_HepaRG_MYC: Life Technologies and Expression Analysis (LTEA) Assay for MYC using HepaRG (AID 2283518). The gist of the method:
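Cells are thawed, plated and cultured 48 h, then treated for 48 h with test chemicals (eight half-log concentrations from 100 uM, 0.5% DMSO vehicle). RNA is isolated and MYC expression quantified by qRT-PCR against three housekeeping genes.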

Read-out in assay [10]: matrix metalloproteinase-3 (MMP3), MMP3 (gene 4314)
Description: LTEA_HepaRG_MMP3: Life Technologies and Expression Analysis (LTEA) Assay for matrix metalloproteinase-3 (MMP3) using HepaRG (AID 2283519). The gist of the method:
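Differentiated human HepaRG cells, plated 48 h on collagen I, were exposed in duplicate for 48 h in serum-free induction medium to eight half-log concentrations up to 100 uM in 0.5% DMSO. MMP3 mRNA was quantified by TaqMan qRT-PCR, normalised to ACTB, GAPDH and POLR2A.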

Read-out in assay [11]: Paternally Expressed 10 (PEG10), PEG10 (gene 23089)
Description: LTEA_HepaRG_PEG10: Life Technologies and Expression Analysis (LTEA) Assay for Paternally Expressed 10 (PEG10) using HepaRG (AID 2283520). The essentials: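 HepaRG, 48 h post-plating → serum-free induction medium → 48 h chemical exposure (duplicate, 8-pt, max 100 uM, half-log, 0.5% DMSO) → lysis in RLT → TaqMan qRT-PCR for PEG10, ACTB/GAPDH/POLR2A normalisation.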

Read-out in assay [12]: Nuclear factor NF-kappa-B p105 subunit (Homo sapiens) (UniProt P19838)
Kind of assay: LTEA_HepaRG_NFKB1: Life Technologies and Expression Analysis (LTEA) Assay for Nuclear Factor Kappa B Subunit 1 (NFKB1) using HepaRG (AID 2283521).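 On outcome: TaqMan qRT-PCR transcript normalised to ACTB GAPDH and POLR2A housekeeping genes.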 The gist of the method: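 Human HepaRG cells receive eight half-log concentrations, highest 100 uM, for 48 h. NFKB1 expression is then quantified by qRT-PCR and analysed for up- or down-regulation relative to 0.5% DMSO vehicle.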

Read-out in assay [13]: Protein phosphatase 2A (PPP2R4), PTPA (gene 5524)
Description: LTEA_HepaRG_PPP2R4: Life Technologies and Expression Analysis (LTEA) Assay for Protein phosphatase 2A (PPP2R4) using HepaRG (AID 2283522). The gist of the method: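 Readout is PPP2R4 transcript level by microfluidic qRT-PCR after 48 h chemical treatment of human HepaRG liver cells. Concentrations spanned 100 uM downward in half-log steps; gain or loss of signal was fitted relative to DMSO.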

Read-out in assay [14]: Phosphatase and tensin (PTEN), PTEN (gene 5728)
Description: LTEA_HepaRG_PTEN: Life Technologies and Expression Analysis (LTEA) Assay for Phosphatase and tensin (PTEN) using HepaRG (AID 2283523). The gist of the method: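 Differentiated human HepaRG cells, plated 48 h then switched to serum-free induction medium, were exposed in duplicate for 48 h to eight half-log concentrations up to 100 uM in 0.5% DMSO. PTEN mRNA measured by TaqMan qRT-PCR, normalized to ACTB/GAPDH/POLR2A, bidirectional fit versus DMSO.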

Read-out in assay [15]: solute carrier (SLC22A1), SLC22A1 (gene 6580)
Kind of assay: LTEA_HepaRG_SLC22A1: Life Technologies and Expression Analysis (LTEA) Assay for solute carrier (SLC22A1) using HepaRG (AID 2283524). The essentials: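 Human HepaRG cells were plated 48 h, switched to serum-free induction medium, then exposed in duplicate for 48 h to 8-point half-log series from 100 uM in 0.5% DMSO. SLC22A1 mRNA measured by qRT-PCR, normalized to ACTB/GAPDH/POLR2A, fitted bidirectionally versus DMSO.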

Read-out in assay [16]: Pyruvate Dehydrogenase Kinase 4 (PDK4), PDK4 (gene 5166)
Kind of assay: LTEA_HepaRG_PDK4: Life Technologies and Expression Analysis (LTEA) Assay for Pyruvate Dehydrogenase Kinase 4 (PDK4) using HepaRG (AID 2283525). The essentials: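 Differentiated human HepaRG cells, pre-cultured 48 h, were exposed in duplicate for 48 h in serum-free induction medium to eight half-log concentrations up to 100 uM in 0.5% DMSO. PDK4 mRNA was quantified by qRT-PCR, normalized to ACTB, GAPDH and POLR2A, bidirectional fitting versus DMSO.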

Read-out in assay [17]: NAD(P)H dehydrogenase [quinone] 1 (NQO1), NQO1 (gene 1728)
Kind of assay: LTEA_HepaRG_NQO1: Life Technologies and Expression Analysis (LTEA) Assay for NAD(P)H dehydrogenase [quinone] 1 (NQO1) using HepaRG (AID 2283526). The essentials:
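HepaRG, 48 h post-plating → serum-free induction medium → test chemical 48 h (duplicate, 100 uM top, half-log x8, 0.5% DMSO) → RNA isolation → qRT-PCR, ACTB/GAPDH/POLR2A normalization; bidirectional curve fit vs DMSO baseline.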

Read-out in assay [18]: Nuclear factor erythroid 2-related factor 2 (Homo sapiens) (UniProt Q16236)
Description: LTEA_HepaRG_NFE2L2: Life Technologies and Expression Analysis (LTEA) Assay for Nuclear factor erythroid 2-related factor 2 (NFE2L2) Transcription Factor using HepaRG (AID 2283527).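 On outcome: TaqMan qRT-PCR transcript level normalised to ACTB GAPDH and POLR2A housekeeping genes.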 The gist of the method:
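Differentiated human HepaRG cells in serum-free induction medium were exposed for 48 h to eight concentrations (top 100 uM, half-log dilutions, 0.5% DMSO), in duplicate. NFE2L2 mRNA was quantified by TaqMan qRT-PCR, normalized to ACTB, GAPDH and POLR2A, with bidirectional fitting versus DMSO.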

Read-out in assay [19]: succinate dehydrogenase complex iron sulfur subunit B (SDHB), SDHB (gene 6390)
Kind of assay: LTEA_HepaRG_SDHB: Life Technologies and Expression Analysis (LTEA) Assay for succinate dehydrogenase complex iron sulfur subunit B (SDHB) using HepaRG (AID 2283528). The gist of the method: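 A human HepaRG culture in serum-free induction medium received test chemicals for 48 h over an eight-point range capped at 100 uM. SDHB expression change was quantified by qRT-PCR.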

Activity calls are given as the source filed them. How the source made its calls: active means hit-call score of the fitted dose curve at least 0.9, where 1 is the maximum; inactive means score below 0.9.

Chain of Nuclear factor erythroid 2-related factor 2 (Homo sapiens) (Q16236 whole entry, looked up): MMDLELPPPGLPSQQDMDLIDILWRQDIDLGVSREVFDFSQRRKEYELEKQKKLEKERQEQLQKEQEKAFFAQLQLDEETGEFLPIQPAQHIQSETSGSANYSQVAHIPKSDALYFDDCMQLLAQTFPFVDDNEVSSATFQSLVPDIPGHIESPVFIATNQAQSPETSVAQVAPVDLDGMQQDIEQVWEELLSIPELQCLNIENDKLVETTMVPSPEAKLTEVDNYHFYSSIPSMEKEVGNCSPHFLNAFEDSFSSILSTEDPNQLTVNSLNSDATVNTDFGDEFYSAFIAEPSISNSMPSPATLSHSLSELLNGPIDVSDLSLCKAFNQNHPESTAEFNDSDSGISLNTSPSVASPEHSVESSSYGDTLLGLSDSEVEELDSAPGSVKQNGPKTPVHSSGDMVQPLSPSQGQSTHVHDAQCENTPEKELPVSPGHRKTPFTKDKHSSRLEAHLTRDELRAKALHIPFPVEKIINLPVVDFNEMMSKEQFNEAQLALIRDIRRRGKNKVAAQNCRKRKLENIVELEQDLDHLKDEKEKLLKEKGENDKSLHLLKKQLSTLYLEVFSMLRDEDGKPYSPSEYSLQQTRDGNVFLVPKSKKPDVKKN
Chain of Nuclear factor NF-kappa-B p105 subunit (Homo sapiens) (P19838 whole entry, looked up): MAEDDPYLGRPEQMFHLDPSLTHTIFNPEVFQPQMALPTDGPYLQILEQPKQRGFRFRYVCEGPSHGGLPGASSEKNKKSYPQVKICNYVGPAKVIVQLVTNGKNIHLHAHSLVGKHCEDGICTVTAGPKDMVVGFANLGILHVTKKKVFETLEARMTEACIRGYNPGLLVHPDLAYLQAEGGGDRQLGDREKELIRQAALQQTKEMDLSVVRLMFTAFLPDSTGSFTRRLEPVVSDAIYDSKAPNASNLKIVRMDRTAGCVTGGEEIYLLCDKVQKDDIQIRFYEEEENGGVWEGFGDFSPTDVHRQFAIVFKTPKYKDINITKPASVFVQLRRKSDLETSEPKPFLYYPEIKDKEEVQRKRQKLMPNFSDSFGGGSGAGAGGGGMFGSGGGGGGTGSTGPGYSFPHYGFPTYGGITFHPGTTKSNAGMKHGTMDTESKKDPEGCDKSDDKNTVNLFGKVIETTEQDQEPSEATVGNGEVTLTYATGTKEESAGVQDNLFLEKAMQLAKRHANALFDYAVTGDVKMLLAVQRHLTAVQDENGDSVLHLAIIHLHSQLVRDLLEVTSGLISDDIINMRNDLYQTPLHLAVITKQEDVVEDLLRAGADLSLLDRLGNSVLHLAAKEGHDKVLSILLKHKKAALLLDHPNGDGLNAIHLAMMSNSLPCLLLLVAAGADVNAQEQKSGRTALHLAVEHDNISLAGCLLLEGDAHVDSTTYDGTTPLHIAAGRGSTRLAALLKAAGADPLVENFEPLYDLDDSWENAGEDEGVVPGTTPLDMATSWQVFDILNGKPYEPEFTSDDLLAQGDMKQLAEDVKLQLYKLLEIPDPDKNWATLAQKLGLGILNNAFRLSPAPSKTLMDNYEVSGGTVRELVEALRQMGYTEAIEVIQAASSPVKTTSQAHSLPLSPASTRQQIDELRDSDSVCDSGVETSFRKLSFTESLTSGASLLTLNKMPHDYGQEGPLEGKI

`N#C[C@@H]1CC(F)(F)CN1C(=O)CNC1CC2CCC(C1)N2c1ncccn1` (stereo not given in full): the call in [1], in [2], in [3], in assay [4], in assay [5] and in assay [6] was inactive. The outcome in assay [7] is “inactive”; in [8] it was “inactive”; in assay [9] it was “inactive”; in the assay with MYC, MYC (gene 4609) it was “inactive”; in assay [10], “inactive”; in assay [11] it was “inactive”. For the same molecule, the molecule was classed as inactive in assay [13], in assay [14], in [15], in [16], in assay [17] and in assay [18]. The outcome in assay [19] was inactive. In addition, the AC50 in assay [12] was 1.8 µM (active).

As for `Cc1cc(CCN2CCN(c3nsc4ccccc34)CC2)cc2c1NC(=O)CC2(C)C`, the AC50 is 79.3 µM (active) in assay [1]; 84.7 µM (active) in [2]; 50 µM (active) in assay [4]; 81.6 µM (active) in assay [6]; 50 µM (active) in assay [7]; 78.5 µM (active) in assay [8]. Moreover, the half-maximal activity concentration (AC50) in the assay with MYC, MYC (gene 4609) is 87.1 µM (active); in assay [15], 84.8 µM (active); in [16], 4.39 µM (active); in [18], 50 µM (active). Further, the result in [3], in assay [5], in assay [9], in [10], in assay [11] and in [12] was inactive. In addition, the call in assay [13], in assay [14], in assay [17] and in [19] was inactive.

Regarding `O=C(O)Cc1cc(I)c(Oc2cc(I)c(O)c(I)c2)c(I)c1`, the AC50 in [1] was 54 µM (active); in assay [2], 55 µM (active); in [3] it was 53.9 µM (active); in assay [4] it was 0.0526 µM (active); in assay [5], 52.3 µM (active); in [6], 52.2 µM (active). In addition, the concentration at half-maximal activity (AC50) in [7] was 60.6 µM (active); in assay [8], 58.6 µM (active); in [9], 51.5 µM (active); in the assay with MYC, MYC (gene 4609) it was 52 µM (active); in assay [10] it was 51.5 µM (active); in assay [11], 0.228 µM (active). Also, the half-maximal activity concentration (AC50) is 52.8 µM (active) in [12]; 54.9 µM (active) in assay [13]; 59.9 µM (active) in assay [14]; 53.1 µM (active) in assay [15]; 49.6 µM (active) in assay [16]; 33.5 µM (active) in assay [17]. The values for the AC50 in assay [18] and in [19] were 54.9 µM (active) and 62.9 µM (active), respectively.

The AC50 is the midpoint of the concentration-response curve, whichever way the signal moves.
